# Test results: PubChem BioAssay AID651610 (Broad Institute, 2012)
# Several values for one entry are separate records, joined by “and”; a condition that tells them apart may be missing. Identical values can stand only once. About 3,900 (1.1%) of roughly 360,000 compounds were called active. This is one part of a sample in which actives are shown more often than they occur. Values without a mark were called inactive.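 How the source made its calls: active means mean replicate inhibition score of at least 50 and every replicate individually at or above 50; inconclusive means only one of the two criteria met; inactive means mean below 50 and not all replicates reaching 50.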
# Assay: inhibitors of HIV-1 Env-driven cell-cell fusion, primary screen, HeLa-JRFL effector, CEM21 target cells, luciferase (AID 651610);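 further: 0% = plate neutral controls and 100% = maraviroc near 300 nM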
# Settings: stronger effect = higher value
smiles,measurement,setting,value
O=C(O)c1cc([N+](=O)[O-])c(Nc2cccc3ccccc23)c([N+](=O)[O-])c1,inhibition,at 16.7 µM unless noted,1.53% [at 12.3 µM]
C[C@H](CO)N1C[C@H](C)[C@@H](CN(C)C(=O)C2CC2)Oc2cc(C#CC3CC3)ccc2S1(=O)=O,inhibition,at 16.7 µM unless noted,18.8%
CC1(C)Cc2c(sc3nc(SCC(=O)NCc4ccccc4)n(-c4ccccc4)c(=O)c23)CS1,inhibition,at 16.7 µM unless noted,138% [at 12.3 µM] (active)
Cc1cc(CNC(=O)c2cccc([N+](=O)[O-])c2)c2ccccc2n1,inhibition,at 16.7 µM unless noted,60.8% [at 12.3 µM] (active)
Cn1c(CNC(=O)c2ccco2)nnc1SCC(=O)N1CCN(c2ccccc2)CC1,inhibition,at 16.7 µM unless noted,-10.4% [at 12.3 µM]
CCC(=O)N(C)C(c1ccccc1Cl)c1nnnn1-c1c(C)cccc1C (stereo not given),inhibition,at 16.7 µM unless noted,68.5% [at 12.3 µM] (active)
Cc1ccc(S(=O)(=O)NCC[C@H]2CC[C@@H](NC(=O)C3CCOCC3)[C@@H](CO)O2)cc1,inhibition,at 16.7 µM unless noted,5.57%
O=C(Nc1ccc(F)cc1)N[C@H]1C=C[C@@H](CC(=O)N2CCOCC2)O[C@H]1CO,inhibition,at 16.7 µM unless noted,-5.7%
Cc1noc(C)c1S(=O)(=O)N(C)C[C@H]1OCCCC[C@H](C)Oc2ccc(NC(=O)c3ccccc3)cc2C(=O)N([C@@H](C)CO)C[C@H]1C,inhibition,at 16.7 µM unless noted,-37.3%
Cc1ccc(-c2ccc3c(c2)O[C@H](CN(C)C(=O)Nc2ccccc2)[C@@H](C)CN([C@@H](C)CO)S3(=O)=O)cc1,inhibition,at 16.7 µM unless noted,-12.9%
C[C@@H]1CN([C@@H](C)CO)S(=O)(=O)c2ccc(-c3cccc(F)c3)cc2O[C@@H]1CN(C)S(=O)(=O)c1ccccc1,inhibition,at 16.7 µM unless noted,92.8% (active)
C[C@@H]1CN([C@H](C)CO)S(=O)(=O)c2ccc(-c3cccc(F)c3)cc2O[C@H]1CN(C)S(=O)(=O)c1ccc(F)cc1,inhibition,at 16.7 µM unless noted,30%
C[C@H]1CN([C@@H](C)CO)S(=O)(=O)c2ccc(-c3cccc(F)c3)cc2O[C@@H]1CN(C)C,inhibition,at 12.3 µM,0.788%
same,inhibition,at 16.7 µM,-8.73% and -21.2%
C[C@@H]1CN([C@H](C)CO)S(=O)(=O)c2ccc(-c3ccncc3)cc2O[C@@H]1CN(C)C(=O)Nc1ccc(C(F)(F)F)cc1,inhibition,at 16.7 µM unless noted,27.4%
Cc1ccc(-c2ccc3c(c2)O[C@H](CN(C)C(=O)Nc2ccc(C(F)(F)F)cc2)[C@@H](C)CN([C@H](C)CO)S3(=O)=O)cc1,inhibition,at 16.7 µM unless noted,57.4% (active)
C[C@@H]1CN([C@@H](C)CO)S(=O)(=O)c2ccc(C#Cc3ccncc3)cc2O[C@@H]1CN(C)S(=O)(=O)c1ccccc1,inhibition,at 16.7 µM unless noted,19.4%
C[C@H](CO)N1C[C@H](C)[C@H](CN(C)S(=O)(=O)c2ccccc2)Oc2cc(Br)ccc2S1(=O)=O,inhibition,at 16.7 µM unless noted,78% (active)
C[C@@H]1CN([C@@H](C)CO)S(=O)(=O)c2ccc(Br)cc2O[C@H]1CN(C)S(=O)(=O)c1ccccc1,inhibition,at 16.7 µM unless noted,18.6%
CC(=O)N(C)C[C@H]1Oc2cc(C#Cc3ccccc3F)ccc2S(=O)(=O)N([C@@H](C)CO)C[C@H]1C,inhibition,at 16.7 µM unless noted,17.7%
COc1cccc(NC(=O)N(C)C[C@H]2OCc3ccccc3-c3ccccc3C(=O)N([C@H](C)CO)C[C@@H]2C)c1,inhibition,at 16.7 µM unless noted,17.7%
C[C@@H]1CN([C@H](C)CO)C(=O)Cc2cc(NC(=O)NC3CCCCC3)ccc2O[C@H]1CN(C)Cc1ccc(Cl)c(Cl)c1,inhibition,at 16.7 µM unless noted,-10.2%
CC(C)CC#Cc1ccc2c(c1)O[C@@H](CN(C)C(=O)Nc1ccccc1F)[C@@H](C)CN([C@@H](C)CO)S2(=O)=O,inhibition,at 16.7 µM unless noted,9.38%
COCCNC(=O)CSc1nc2sccc2c(=O)n1-c1ccccc1,inhibition,at 16.7 µM unless noted,-8.5% [at 12.3 µM]
COc1ccc(CCNC(=O)CS(=O)(=O)Cc2nc(-c3ccc(C)cc3)oc2C)cc1OC,inhibition,at 16.7 µM unless noted,9.54% [at 12.3 µM]
COC(=O)c1ccccc1NC(=O)CSc1n[nH]c(-c2ccncc2)n1,inhibition,at 16.7 µM unless noted,9.97% [at 12.3 µM]
CCc1ccc(-c2nc(SCC(=O)NC3CCCC3)n[nH]2)cc1,inhibition,at 16.7 µM unless noted,56.7% [at 12.3 µM] (active)
CS(=O)(=O)Nc1ccc2c(c1)[C@H]1C[C@H](CC(=O)NCc3ccc(Cl)cc3)O[C@@H](CO)[C@H]1O2,inhibition,at 16.7 µM unless noted,-3.71%
COc1ccc(S(=O)(=O)Nc2ccc3c(c2)C(=O)N([C@H](C)CO)C[C@@H](C)[C@@H](CN(C)CC2CCCCC2)OCCCC[C@@H](C)O3)cc1,inhibition,at 16.7 µM unless noted,-26.3%
CN(C(=O)c1cccc([N+](=O)[O-])c1)c1ccccc1C(=O)NCc1ccccc1,inhibition,at 16.7 µM unless noted,29.4% [at 12.3 µM]
CO[C@H]1CN(C)C(=O)c2cc(NC(=O)C3CCCC3)ccc2OC[C@@H](C)N(C(=O)CC2CC2)C[C@@H]1C,inhibition,at 16.7 µM unless noted,-11.3%
CC(C)NC(=O)N(C)C[C@@H]1Oc2ccc(NC(=O)Cn3cnnn3)cc2CC(=O)N([C@H](C)CO)C[C@H]1C,inhibition,at 16.7 µM unless noted,13.5%
Cn1c(Cc2cccc3ccccc23)nnc1SCC(=O)N1CCN(c2cccc(Cl)c2)CC1,inhibition,at 16.7 µM unless noted,94.5% [at 12.3 µM] (active)
CC(Nc1ccc([N+](=O)[O-])cc1[N+](=O)[O-])c1ccccc1 (stereo not given),inhibition,at 16.7 µM unless noted,-0.676% [at 12.3 µM]
COc1ccc(/C=C2\SC(=S)N(CCC(=O)N3CCOCC3)C2=O)cc1OC,inhibition,at 16.7 µM unless noted,6.28% [at 12.3 µM]
CCCNC(=O)N(C)C[C@H]1Oc2ncc(-c3ccc(F)cc3)cc2C(=O)N([C@H](C)CO)C[C@H]1C,inhibition,at 16.7 µM unless noted,-0.986%
COc1cccc(-c2cnc3c(c2)C(=O)N([C@H](C)CO)C[C@H](C)[C@H](CN(C)C(=O)NC(C)C)O3)c1,inhibition,at 16.7 µM unless noted,7.31%
Cc1cccc(C)c1-n1nnnc1C(CCc1ccccc1)N1CCN(C/C=C/c2ccccc2)CC1 (stereo not given),inhibition,at 16.7 µM unless noted,-59.3% [at 12.3 µM]
CCc1c(C)nc(SCC(=O)NC2CCCC2)[nH]c1=O,inhibition,at 16.7 µM unless noted,-1.14% [at 12.3 µM]
O=C(CN1CCOCC1)N[C@H]1CC[C@@H](CCNS(=O)(=O)c2ccccc2F)O[C@H]1CO,inhibition,at 16.7 µM unless noted,21.8%
C=CC1=CCN(S(=O)(=O)C(C)(C)C)[C@@H]1CCO,inhibition,at 16.7 µM unless noted,21.3% [at 12.3 µM]
COc1ccc(CCNC(=O)C2CCCN(Cc3nc(-c4cccc(Cl)c4)oc3C)C2)cc1OC (stereo not given),inhibition,at 16.7 µM unless noted,81.2% [at 12.3 µM] (active)
CC(C)CC#Cc1cnc2c(c1)C(=O)N([C@@H](C)CO)C[C@H](C)[C@@H](CN(C)C(=O)c1cccc(F)c1)O2,inhibition,at 16.7 µM unless noted,-7.05%
CC(=O)Nc1ccc(C=Cc2ccc([N+](=O)[O-])cc2)cc1,inhibition,at 16.7 µM unless noted,-56.5% [at 12.3 µM]
COc1ccc(CCN2C(=O)C(C)=C(C)C2=O)cc1OC,inhibition,at 16.7 µM unless noted,-2.55% [at 12.3 µM]
O=C1/C(=C\c2ccc([N+](=O)[O-])cc2)CS(=O)(=O)C/C1=C/c1ccc([N+](=O)[O-])cc1,inhibition,at 16.7 µM unless noted,85.4% [at 12.3 µM] (active)
COc1ccc(CCN2C(=O)c3[nH]nc(-c4ccccc4O)c3C2c2ccc(C)cc2)cc1OC (stereo not given),inhibition,at 16.7 µM unless noted,101% [at 12.3 µM] (active)
Cc1sc2nc(SCCO)n(-c3ccccc3)c(=O)c2c1C,inhibition,at 16.7 µM unless noted,14.7% [at 12.3 µM]
CCCN1C(=O)c2[nH]nc(-c3ccccc3)c2C1c1ccccc1 (stereo not given),inhibition,at 16.7 µM unless noted,-22.9% [at 12.3 µM]
COc1ccccc1-c1cnc2c(c1)C(=O)N([C@@H](C)CO)C[C@H](C)[C@@H](CN(C)C(C)=O)O2,inhibition,at 16.7 µM unless noted,0.851%
Cc1ccc(S(=O)(=O)N(C)C[C@H]2Oc3ccc(NS(C)(=O)=O)cc3CC(=O)N([C@@H](C)CO)C[C@H]2C)cc1,inhibition,at 16.7 µM unless noted,-22.8%
C[C@@H]1CCCCO[C@H](CN(C)Cc2ccc(Cl)c(Cl)c2)[C@H](C)CN([C@@H](C)CO)C(=O)c2cc(NC(=O)CCC(F)(F)F)ccc2O1,inhibition,at 16.7 µM unless noted,-44.8%
CCOC(=O)N1CCN(C(c2ccnc3ccccc23)c2nnnn2-c2c(C)cccc2C)CC1 (stereo not given),inhibition,at 16.7 µM unless noted,14.5% [at 12.3 µM]
O=C(NC(Nc1nc2ccc([N+](=O)[O-])cc2s1)(C(F)(F)F)C(F)(F)F)c1ccccc1,inhibition,at 16.7 µM unless noted,81.1% [at 12.3 µM] (active)
Cc1cc(C)cc(OCC(=O)NCc2cc(C)nc3ccccc23)c1,inhibition,at 16.7 µM unless noted,31.3% [at 12.3 µM]
COCC#Cc1ccc2c(c1)O[C@H](CN(C)C(=O)C1CCOCC1)[C@@H](C)CN([C@@H](C)CO)S2(=O)=O,inhibition,at 16.7 µM unless noted,-8.26%
O=C(NCC[C@@H]1CC[C@H](NC(=O)C2CC2)[C@H](CO)O1)c1cnccn1,inhibition,at 16.7 µM unless noted,1.75%
C=CCOc1ccc(/C=C2\SC(=S)N(CCC(=O)O)C2=O)cc1,inhibition,at 16.7 µM unless noted,60.7% [at 12.3 µM] (active)
C[C@H]1CCCCO[C@@H](CN(C)C(=O)Nc2ccccc2)[C@@H](C)CN([C@@H](C)CO)C(=O)c2cc(NC(=O)Nc3ccc(F)cc3)ccc2O1,inhibition,at 16.7 µM unless noted,-14%
O=C(O)C(=Cc1ccc([N+](=O)[O-])cc1)CCc1ccccc1,inhibition,at 16.7 µM unless noted,-1.24% [at 12.3 µM]
COc1cccc(/C=C2\SC(=S)N(CCCC(=O)N3CCOCC3)C2=O)c1,inhibition,at 16.7 µM unless noted,2.26% [at 12.3 µM]
CN1CCN(C(=O)C[C@@H]2C[C@@H]3c4cc(NC(=O)c5ccc6c(c5)OCO6)ccc4O[C@@H]3[C@H](CO)O2)CC1,inhibition,at 16.7 µM unless noted,2.49%
Cc1cc2nnc(SCC(=O)N3CCN(c4ccccc4)CC3)n2c(N)n1,inhibition,at 16.7 µM unless noted,-38.7% [at 12.3 µM]
COc1cccc(-c2nc(CS(=O)(=O)CC(=O)NCCc3ccc(OC)c(OC)c3)c(C)o2)c1,inhibition,at 16.7 µM unless noted,28.2% [at 12.3 µM]
C/C=C/c1cnc2c(c1)C(=O)N([C@@H](C)CO)C[C@H](C)[C@@H](CN(C)C(=O)C1CC1)O2,inhibition,at 16.7 µM unless noted,10.3%
